An excerpt weighted towards active compounds, which were near 4.7% of everything screened.
SKKanGAS inh – blocks kanamycin growth of S. pyogenes SKKanGAS strain | BacTiter-Glo, 6 h | inhibition, % at 7.5 µM | hit rate 1.3% among 300,000;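 active = mean replicate score, as percent of positive control median, at least 50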;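 note: strain carries kanamycin resistance gene driven by streptokinase promoter and grows in 40 µg/ml kanamycin; loss of luminescence reflects streptokinase promoter inhibition or plain growth inhibition; 0% = median of DMSO wells and 100% = positive control at its reference dose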
PfHsp90 yeast 2 – inhibits growth of yeast expressing Plasmodium falciparum Hsp90; AID 504621; inhibition, % at 9.4 µM; hit rate 0.32% among 310,000; S. cerevisiae expressing PfHsp90, BacTiter-Glo ATP, 48 h; yeast lacking PDR1 and PDR3 efflux regulators;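 active = every replicate shows inhibition above about 80%, whatever the replicate mean, limit read from the data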;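 note: 0% = DMSO neutral controls and 100% = 20 µM radicicol positive controls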
tim23-1 inh – tim23-1 yeast growth inhibition; S. cerevisiae tim23-1 growth, BacTiter-Glo luminescence, 24 h; inhibition, % at 20 µM; hit rate 1.3% among 330,000; AID 463212;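 active = growth inhibition of the mutant yeast at or above 50%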;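 note: temperature-sensitive mutant grown at 25 °C; plate controls were DMSO-treated mutant yeast for no effect and medium wells lacking yeast for full effect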
tim10-1 inh – growth inhibitors of tim10-1 mutant yeast; S. cerevisiae tim10-1 ts strain growth, BacTiter-Glo, 24 h; inhibition, % at 20 µM; hit rate 2.2% among 330,000; AID 463190;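 active = inhibition of at least 40%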;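 note: mutant grown at 25 °C; 0% = DMSO wells with yeast and 100% = wells holding no yeast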
TIM10 inh – inhibits growth of TIM10 yeast strain; S. cerevisiae TIM10 strain growth, BacTiter-Glo luminescence, 24 h; hit rate 1.4% among 330,000; inhibition, % at 10 µM;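 active = inhibition of 40% or more at the single tested concentration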;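 note: wild-type TIM10 isogenic control strain grown at permissive 25 °C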
EBI2 antag – EBI2 (human) antagonism | EBI2 beta-arrestin recruitment, luminescence, 7a,25-OHC stimulated | inhibition, % at 5 µM | hit rate 0.81% among 360,000 | P32249 | AID 651636; in the data active = inhibition above about 38%;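 note: enzyme fragment complementation signal reports receptor beta-arrestin coupling in cells; 0% = agonist plus DMSO wells and 100% = wells without agonist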
Target sequence (P32249 whole entry, looked up, the tested form may be a part): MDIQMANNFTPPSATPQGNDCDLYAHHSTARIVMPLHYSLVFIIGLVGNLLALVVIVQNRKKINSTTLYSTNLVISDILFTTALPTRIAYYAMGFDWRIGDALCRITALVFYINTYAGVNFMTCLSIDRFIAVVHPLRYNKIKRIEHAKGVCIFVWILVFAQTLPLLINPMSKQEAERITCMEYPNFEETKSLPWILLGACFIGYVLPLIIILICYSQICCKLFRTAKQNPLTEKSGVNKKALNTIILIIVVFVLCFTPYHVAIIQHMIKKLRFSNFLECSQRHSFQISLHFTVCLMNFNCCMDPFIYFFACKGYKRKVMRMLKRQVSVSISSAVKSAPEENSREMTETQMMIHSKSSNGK
* hit, by the source's call; ? = inconclusive; . = not tested or not shown.

SMILES	SKKanGAS inh	PfHsp90 yeast 2	tim23-1 inh	tim10-1 inh	TIM10 inh	EBI2 antag
CCOc1cc(/C=N/Nc2cc(C)nc(-n3nc(C)cc3C)n2)ccc1O	66*	-25	5	13	-4	97*
CCC(C)n1c(NC(=O)c2ccccc2)c(C#N)c2nc3ccccc3nc21 (stereo not drawn)	69*	-2	31	13	8	9
CCOc1ccccc1C(=O)NC(C)c1ccc(-n2ccnc2)cc1 (stereo not drawn)	1	31	21	13	7	0
O=C(CN1C(=O)/C(=C/c2ccccc2F)Sc2ccccc21)NCC1CCCO1 (stereo not drawn)	2	6	16	9	30	4
COc1ccc(CCNc2nc(-c3ccccn3)cs2)cc1OC	75*	25	-6	-6	16	-6
Cc1ccc(/C(O)=C/C(=O)C(=O)NC23CC4CC(CC(C4)C2)C3)cc1	54*	-9	19	-2	-7	-4
CCOc1cc(Br)cc(/C=N/NC(=O)c2cccnc2)c1O	55*	8	44	-3	-28	8
O=[N+]([O-])c1ccc2c(c1Nc1ccccc1)=NC1(CCCCC1)N=2	5	-21	30	39	19	66*
CCS(=O)(=O)Nc1ccc(-c2cc(-c3ccccc3)c3cc(C)ccc3n2)cc1	95*	69	.	.	.	19
Cn1nc(C(F)(F)F)c(-c2ccc(Br)cc2)c1NC(=O)Nc1ccc(F)cc1F	40	7	6	-14	13	1
Cn1ccc2c(-c3ccc4[nH]ccc4c3)cc3c(c21)C1CCC3O1 (stereo not drawn)	.	.	.	.	.	20
Cc1ccc(/C=C/C2=Cc3c(sc(NC(=O)CSc4n[nH]c(N)n4)c3C#N)C(C)(C)C2)o1	55*	.	-43	5	-36	.
COCCOC(=O)c1c(C)nc(SCC(=O)Nc2cccc3ccccc23)c(C#N)c1-c1ccco1	50*	1	17	33	9	-8
CCc1ccc(S(=O)(=O)/N=C2\C=C(NS(=O)(=O)c3ccccc3)C(=O)c3ccccc32)cc1	63*	11	35	34	18	16
c1csc(-c2nc(NCC3CCCO3)c3ccccc3n2)c1 (stereo not drawn)	-5	-1	35	23	19	4
CCn1cc(C(=O)OCC(=O)c2cc(C)n(-c3cccc(C(F)(F)F)c3)c2C)c(=O)c2ccc(C)nc21	59*	-14	.	.	.	-1
CC12CCC(C(=O)NC3CCCC3)(CC1=O)C2(C)C (stereo not drawn)	-5	-1	15	-3	6	-9
COc1ccc(C(=O)NNC(=O)c2ccc(S(=O)(=O)N3CCCCC3)cc2)cc1	0	-16	13	40	12	1
CC(C)(C)NC(=O)CN(Cc1ccc2c(c1)OCO2)C(=O)CNS(=O)(=O)c1ccccc1	7	1	-2	-34	2	-6
CCc1ccc(Nc2n[n+](-c3ccccc3)c(-c3c(Cl)cccc3Cl)s2)cc1	88*	-3	-2	10	-6	-22
O=C1C=CC(=O)N1Cc1ccccc1	-2	110*	20	37	13	3
CCc1cc(C(=O)N2CCN(C(=O)c3ccccc3)CC2)sc1C	.	.	16	0	5	3
COc1ccc(C(=O)NC(=S)Nc2ccc(N3CCOCC3)c(Cl)c2)cc1[N+](=O)[O-]	68*	0	6	3	1	15
Cc1[nH]oc(=O)c1N=Nc1c(Cl)cccc1Cl	0	106*	-80	-45	-17	-4
O=C(CCCN1C(=O)/C(=C\c2cccs2)SC1=S)Nc1cc([N+](=O)[O-])ccc1O	73*	2	3	-9	-16	5
SMILES	SKKanGAS inh	PfHsp90 yeast 2	tim23-1 inh	tim10-1 inh	TIM10 inh	EBI2 antag
COC(=O)C(C)N(C(=O)c1cccc(Cl)c1)c1c(C)cccc1C (stereo not drawn)	0	4	35	35	30	12
CC1CCN(c2nc(N3CCCCC3)nc(N3CCCCC3)n2)CC1	56*	10	0	-10	1	5
Cc1cccc(C)c1N(CC(=O)NCc1ccc(F)cc1)C(=O)c1csnn1	0	-48	-3	13	12	-7
CCOc1ccc(C(=O)Oc2cc(C)[nH]c(=O)c2[N+](=O)[O-])cc1OCC	4	-3	-3	-1	0	1
O=S(=O)(Nc1c(S(=O)(=O)c2ccccc2)c2nc3ccccc3nc2n1C1CCCCC1)c1ccccc1	91*	-55	.	.	.	-3
CNC(C)C#Cc1ccc2oc3cc(C)c(C)cc3c(=O)c2c1 (stereo not drawn)	5	12	21	11	8	2
COc1ccc(N(CC(=O)NCCSCc2cccc(Cl)c2)S(C)(=O)=O)cc1Cl	?	-18	18	8	-2	15
COc1ccc(-c2csc3ncnc(N4CCN(c5ccccc5Cl)CC4)c23)cc1	55*	-24	18	16	1	36

Screening results (PubChem BioAssay)
